Our source for the Potency and outcome values is PubChem BioAssay (Tox21).

“And” between values parts separate entries of the source, which are not always exact repeats. Equal values may be shown once. Results filed as inconclusive are left out. Where a structure was tested more than once in an assay, its records may differ in their call. The source made the active and inactive calls. Unless noted, calls come from the whole dose curve; as a rule, active = well fitted curve in the direction sought with a large enough effect in the repeat runs; inconclusive = weak or mixed curves; inactive = no such curve, though single readings can be large; an effect the other way counts as inactive or inconclusive.

Test [1] is described as follows: qHTS assay to identify small molecule agonists of the androgen receptor (AR) signaling pathway in the presence of an antagonist - cell viability counter screen (AID 1259379). Note: nearly all actives have a fitted effect of over 25% in size. Note: potency is the fitted concentration of half-maximal effect. Summed up: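 Seed MDA-kb2 at 3,000 cells/well; incubate 5 hr, 37C, 0% CO2. Add nilutamide to 3.0uM final, then pin compounds at 15 concentrations. Incubate 16 hr. Add CellTiter-Fluor at 15 hr, read fluorescence after 1 hr.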

Test [2] is described as follows: qHTS assay to identify small molecule agonists of the estrogen receptor beta (ER-beta) signaling pathway - cell viability counter screen (AID 1259380). Note: nearly all actives have a fitted effect of over 30% in size. Note: potency is the fitted concentration of half-maximal effect. The method, boiled down: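 CellTiter-Glo read, 30 min RT, same wells as bla assay; cells ER-beta-UAS-bla HEK293T; 16 hr compound, 37C; medium 2% charcoal-stripped FBS.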
Test [3] in a line: qHTS assay to identify small molecule antagonists of the estrogen receptor beta (ER-beta) signaling pathway - cell viability counter screen (AID 1259382).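 Note: HEK293T cells carrying ER-beta-UAS-bla reporter stimulated with estradiol; series mostly up to about 92 µM; nearly all actives have a fitted effect of over 55% in size.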 Summed up:
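In this multiplexed counter screen, cells were seeded at 2,000 per well in medium with 2% charcoal-stripped FBS and incubated 6 hr before compound and 1nM final E2 were added. Sixteen hours later, ATP-based luminescence reported viability.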

The nature of test [4]: qHTS assay to identify small molecule agonists or antagonists of the thyroid stimulating hormone receptor (TSHR) signaling pathway - wild type cell line counter screen (AID 1259384; calls by dose curve). Summed up:
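Wild-type Hek293 cells, 800/well, 18 h at 37C, then compound with Ro20-1724 for 30 min RT. cAMP by HTRF (cAMP-d2/anti-cAMP cryptate), 1 h RT, fluorescence read. 15 concentrations, triplicates.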

The target of test [5] is Thyrotropin receptor (Homo sapiens) (UniProt P16473). Description: qHTS assay to identify small molecule antagonists of the thyroid stimulating hormone receptor (TSHR) signaling pathway (AID 1259385; calls by dose curve; note: nearly all actives have a fitted effect of over 20% in size). Summed up: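 TSHR-HEK293 cells (800/well) plated 18 h, then compounds with Ro20-1724 and TSH at 1.5 ng/mL final, 30 min at room temperature. cAMP quantified by HTRF (cAMP-d2/anti-cAMP-cryptate, 1 h); 15 concentrations in triplicate.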

A short description of test [6]: qHTS assay to identify small molecule agonists of the estrogen receptor alpha (ER-alpha) signaling pathway in the presence of an antagonist - cell viability counter screen (AID 1259386).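 Note: series mostly up to about 92 µM; cells exposed to compounds for 22 h at 37 °C before the viability read; nearly all actives have a fitted effect of over 30% in size.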 The method, boiled down:
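Viability counter screen using VM7Luc4E2 (full-length ER-alpha, four ERE-luciferase). The cells were treated with compounds alongside ICI-182,780 10.0nM for 22hr, and live-cell protease fluorescence was quantified with CellTiter-Fluor.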

The target in test [7] is Progesterone receptor (Homo sapiens) (UniProt P06401). Put plainly: qHTS assay to identify small molecule agonists of the progesterone receptor (PR) signaling pathway (AID 1346784; calls by dose curve; note: nearly all actives have a fitted effect of over 30% in size). The method, boiled down:
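PR-UAS-bla HEK 293T cells carrying a UAS-driven beta-lactamase reporter were seeded in medium with 2% charcoal-stripped FBS, preincubated 6 hr at 37C, then exposed to compounds in DMSO for 16 hr; agonism was read by LiveBLAzer B/G FRET fluorescence.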

Test [8] shares this target. Put plainly: qHTS assay to identify small molecule antagonists of the progesterone receptor (PR) signaling pathway (AID 1346795; active = well fitted inhibition curve with a large enough effect in the signal ratio in the repeat runs, not every such curve was filed as active; the % refers to the signal ratio; note: potency is the fitted concentration of half-maximal effect). Summed up:
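PR-UAS-bla HEK293T cells carrying a UAS-driven beta-lactamase reporter were plated in medium with 2% charcoal-stripped FBS and rested 6 hr at 37C. Compounds were added with 1 nM R5020 (final) for 16 hr, then FRET substrate loaded 2 hr at room temperature.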

Test [9] can be described thus: qHTS assay to identify small molecule antagonists of the progesterone receptor (PR) signaling pathway - cell viability counter screen (AID 1346798). Note: series mostly up to about 92 µM; nearly all actives have a fitted effect of over 50% in size. The method, boiled down:
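PR-UAS-bla HEK293T cells in medium with 2% charcoal-stripped FBS were treated with compounds plus R5020 for 16 hr at 37C. Cell viability was then read by CellTiter-Glo luminescence after 30 min at room temperature in the same wells.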

Test [10] can be described thus: qHTS assay to identify small molecule agonists of the progesterone receptor (PR) signaling pathway - cell viability counter screen (AID 1346799; calls by dose curve; note: nearly all actives have a fitted effect of over 45% in size). The method, boiled down: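 PR-UAS-bla HEK293T cells, 3,000 per well in medium with 2% charcoal-stripped FBS, were preincubated 6 hr at 37C, then exposed to compounds for 16 hr; viability was read as CellTiter-Glo luminescence after 30 min at room temperature.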

Test [11] is described as follows: qHTS assay to identify small molecule antagonists of the TGF-beta/Smad signaling pathway - cell viability counter screen (AID 1346824). Note: nearly all actives have a fitted effect of over 50% in size. Summed up: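 SBE-bla HEK 293T cells, incubated overnight, then compound plus 0.25 ng/mL TGF-beta1 (stock added) for 5 hr at 37 C. Viability was read in the same wells by CellTiter-Glo luminescence after 30 min at room temperature.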

The nature of test [12]: qHTS assay to identify small molecule agonists of the TGF-beta/Smad signaling pathway (AID 1346859; active = well fitted activation curve with a large enough effect in the signal ratio in the repeat runs, not every such curve was filed as active; the % refers to the signal ratio; note: series mostly up to about 77 µM). Summed up:
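HEK 293T cells stably carrying a beta-lactamase reporter driven by the Smad binding element were seeded overnight, exposed to DMSO-dissolved compounds for 5 hr at 37 C, 5% CO2, then loaded with FRET substrate for 2 hr at room temperature.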

The target in test [13] is Estrogen receptor (Homo sapiens) (UniProt P03372). Put plainly: qHTS assay to identify small molecule agonists of the estrogen receptor alpha (ER-alpha) signaling pathway in the presence of an antagonist (AID 1259383; calls by dose curve; note: top concentration of the series differs between compounds; nearly all actives have a fitted effect of over 15% in size). The method, boiled down: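 Stably transfected VM7Luc4E2 reporter cells, kept 5 days in charcoal-stripped serum, received ICI-182,780 at 10.0nM final before compound addition. Following 22hr incubation at 37C and 5% CO2, luciferase signal was read by luminescence.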

Test [14] in a line: qHTS assay to identify small molecule agonists of the TGF-beta/Smad signaling pathway - cell viability counter screen (AID 1346829). Note: top concentration of the series differs between compounds; nearly all actives have a fitted effect of over 45% in size. Summed up:
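HEK 293T SBE-bla line, 5 hr compound exposure at 37 C, multiplexed CellTiter-Glo viability read by luminescence.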

Test [15] deals with Thyrotropin-releasing hormone receptor (Homo sapiens) (UniProt P34981). Description: qHTS assay to identify small molecule antagonists of the thyrotropin-releasing hormone receptor (TRHR) signaling pathway (AID 1346877; active = well fitted inhibition curve with a large enough effect in the repeat runs, not every such curve was filed as active; note: series mostly up to about 51 µM). Summed up: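 Following an 18 h incubation at 37 °C and a 2 h calcium dye load, TRHR-HEK293 cells were exposed to compound (5 min, room temperature) and challenged with TRH, 1 nM final.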

Test [16] shares this target. Description: qHTS assay to identify small molecule agonists of the thyrotropin-releasing hormone receptor (TRHR) signaling pathway (AID 1346891; calls by dose curve; note: series mostly up to about 58 µM). Summed up:
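TRHR-expressing HEK293 cells were plated 18 h at 37 °C/5% CO2, loaded with calcium dye 2 h at 37 °C, then given compound in DMSO; fluorescence was read kinetically for 3 min at 1 s intervals.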

Test [17] can be described thus: Human pregnane X receptor (PXR) small molecule agonists, qHTS cell viability counter screen (AID 1346977). Note: nearly all actives have a fitted effect of over 50% in size. Summed up: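 PXR-Luc HepG2 cells in medium with 5% charcoal-stripped FBS were pre-incubated 5hr, then exposed to compounds for 24hr at 37C. Viability was read in the same wells by CellTiter-Fluor fluorescence, reagent added after 23hr with a 1hr incubation.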

For test [18], the target named is Androgen receptor (Homo sapiens) (UniProt P10275). Description: qHTS assay to identify small molecule agonists of the androgen receptor (AR) signaling pathway in the presence of an antagonist (AID 1259381; calls by dose curve; note: nearly all actives have a fitted effect of over 15% in size). Summed up:
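Test compounds at 15 concentrations were incubated for 16hr with MDA-kb2 reporter cells in presence of 3.0uM nilutamide (final). Signal: ONE-Glo luciferase luminescence.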

Sequence of Estrogen receptor (Homo sapiens) (P03372 whole entry, looked up): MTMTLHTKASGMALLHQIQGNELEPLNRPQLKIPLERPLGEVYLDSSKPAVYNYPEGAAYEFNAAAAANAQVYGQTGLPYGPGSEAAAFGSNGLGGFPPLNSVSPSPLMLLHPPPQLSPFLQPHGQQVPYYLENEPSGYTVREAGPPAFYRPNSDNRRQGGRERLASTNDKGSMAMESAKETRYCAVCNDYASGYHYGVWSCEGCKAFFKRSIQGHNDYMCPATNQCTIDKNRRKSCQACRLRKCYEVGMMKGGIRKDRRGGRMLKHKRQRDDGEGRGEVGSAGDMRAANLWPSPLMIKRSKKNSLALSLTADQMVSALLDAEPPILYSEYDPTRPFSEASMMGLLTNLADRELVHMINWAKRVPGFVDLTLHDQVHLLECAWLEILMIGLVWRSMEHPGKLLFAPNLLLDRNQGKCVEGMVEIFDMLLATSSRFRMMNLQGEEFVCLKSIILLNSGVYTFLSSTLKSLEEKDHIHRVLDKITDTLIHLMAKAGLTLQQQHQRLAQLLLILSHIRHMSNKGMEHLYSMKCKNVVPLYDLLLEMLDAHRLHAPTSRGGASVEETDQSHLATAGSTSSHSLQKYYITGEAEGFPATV
Sequence of Androgen receptor (Homo sapiens) (P10275 whole entry, looked up): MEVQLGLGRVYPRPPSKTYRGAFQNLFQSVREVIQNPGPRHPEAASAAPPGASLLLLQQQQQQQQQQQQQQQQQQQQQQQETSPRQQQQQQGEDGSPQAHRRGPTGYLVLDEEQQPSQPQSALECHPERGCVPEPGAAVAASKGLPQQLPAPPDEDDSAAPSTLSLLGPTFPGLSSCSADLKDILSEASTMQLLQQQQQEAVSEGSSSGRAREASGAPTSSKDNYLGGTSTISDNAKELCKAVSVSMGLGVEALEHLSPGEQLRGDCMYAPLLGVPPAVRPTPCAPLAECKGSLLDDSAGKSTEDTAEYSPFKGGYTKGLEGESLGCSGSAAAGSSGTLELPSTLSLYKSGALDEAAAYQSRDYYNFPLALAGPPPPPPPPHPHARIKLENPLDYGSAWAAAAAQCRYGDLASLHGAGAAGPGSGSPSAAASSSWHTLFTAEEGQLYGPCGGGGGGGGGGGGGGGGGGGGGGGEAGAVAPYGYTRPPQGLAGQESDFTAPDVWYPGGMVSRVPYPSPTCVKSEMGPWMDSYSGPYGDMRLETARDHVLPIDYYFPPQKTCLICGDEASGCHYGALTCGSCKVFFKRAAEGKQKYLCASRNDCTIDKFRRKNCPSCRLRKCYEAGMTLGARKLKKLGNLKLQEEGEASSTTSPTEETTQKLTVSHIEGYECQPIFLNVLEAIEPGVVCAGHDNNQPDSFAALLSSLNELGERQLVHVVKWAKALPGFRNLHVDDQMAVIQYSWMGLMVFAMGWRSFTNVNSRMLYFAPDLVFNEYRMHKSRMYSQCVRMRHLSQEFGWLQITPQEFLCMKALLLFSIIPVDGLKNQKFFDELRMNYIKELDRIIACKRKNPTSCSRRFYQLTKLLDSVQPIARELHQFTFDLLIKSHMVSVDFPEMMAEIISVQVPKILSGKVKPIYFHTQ
Sequence of Thyrotropin receptor (Homo sapiens) (P16473 whole entry, looked up): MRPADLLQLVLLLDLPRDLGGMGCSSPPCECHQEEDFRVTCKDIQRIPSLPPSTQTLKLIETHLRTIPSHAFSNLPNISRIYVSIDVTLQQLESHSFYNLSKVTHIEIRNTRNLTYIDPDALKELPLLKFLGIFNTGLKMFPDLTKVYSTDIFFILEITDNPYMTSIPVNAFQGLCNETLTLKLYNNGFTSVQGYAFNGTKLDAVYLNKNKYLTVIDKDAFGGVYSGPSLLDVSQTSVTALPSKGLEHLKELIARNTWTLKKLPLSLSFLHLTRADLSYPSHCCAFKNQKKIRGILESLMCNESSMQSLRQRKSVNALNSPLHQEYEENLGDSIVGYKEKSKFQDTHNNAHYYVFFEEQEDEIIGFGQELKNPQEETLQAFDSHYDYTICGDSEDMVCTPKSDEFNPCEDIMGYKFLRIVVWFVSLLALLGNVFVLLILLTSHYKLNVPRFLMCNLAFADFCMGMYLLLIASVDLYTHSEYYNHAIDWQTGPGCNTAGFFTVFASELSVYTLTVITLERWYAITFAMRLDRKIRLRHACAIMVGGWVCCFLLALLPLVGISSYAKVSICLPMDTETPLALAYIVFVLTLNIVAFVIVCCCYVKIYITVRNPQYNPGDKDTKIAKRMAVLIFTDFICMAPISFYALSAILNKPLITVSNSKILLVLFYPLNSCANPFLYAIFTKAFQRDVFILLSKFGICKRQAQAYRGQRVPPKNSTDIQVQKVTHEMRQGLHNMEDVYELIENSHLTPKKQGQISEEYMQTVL
Sequence of Progesterone receptor (Homo sapiens) (P06401 whole entry, looked up): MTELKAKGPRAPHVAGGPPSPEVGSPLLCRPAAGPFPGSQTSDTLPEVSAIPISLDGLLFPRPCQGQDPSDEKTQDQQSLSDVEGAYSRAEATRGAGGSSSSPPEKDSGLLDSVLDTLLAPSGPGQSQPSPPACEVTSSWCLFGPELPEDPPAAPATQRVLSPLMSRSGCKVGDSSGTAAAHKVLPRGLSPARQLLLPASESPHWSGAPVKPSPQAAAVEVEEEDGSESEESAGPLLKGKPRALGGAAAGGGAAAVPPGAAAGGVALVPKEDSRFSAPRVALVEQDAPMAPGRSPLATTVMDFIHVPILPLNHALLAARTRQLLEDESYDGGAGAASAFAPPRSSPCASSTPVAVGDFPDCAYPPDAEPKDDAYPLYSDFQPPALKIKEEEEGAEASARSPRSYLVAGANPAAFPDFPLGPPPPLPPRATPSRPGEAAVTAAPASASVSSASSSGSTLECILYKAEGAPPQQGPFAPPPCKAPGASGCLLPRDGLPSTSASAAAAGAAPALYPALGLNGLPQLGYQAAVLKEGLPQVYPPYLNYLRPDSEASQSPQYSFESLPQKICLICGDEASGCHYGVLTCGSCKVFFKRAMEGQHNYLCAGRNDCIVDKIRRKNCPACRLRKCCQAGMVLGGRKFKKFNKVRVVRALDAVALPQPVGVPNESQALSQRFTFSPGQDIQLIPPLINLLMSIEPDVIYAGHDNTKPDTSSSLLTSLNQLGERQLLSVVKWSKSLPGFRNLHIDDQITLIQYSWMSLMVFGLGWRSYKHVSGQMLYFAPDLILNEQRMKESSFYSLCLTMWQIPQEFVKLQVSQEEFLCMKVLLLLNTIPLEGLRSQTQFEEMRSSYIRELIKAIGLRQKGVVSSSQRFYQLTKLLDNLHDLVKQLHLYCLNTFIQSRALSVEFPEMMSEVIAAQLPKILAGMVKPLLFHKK
Sequence of Thyrotropin-releasing hormone receptor (Homo sapiens) (P34981 whole entry, looked up): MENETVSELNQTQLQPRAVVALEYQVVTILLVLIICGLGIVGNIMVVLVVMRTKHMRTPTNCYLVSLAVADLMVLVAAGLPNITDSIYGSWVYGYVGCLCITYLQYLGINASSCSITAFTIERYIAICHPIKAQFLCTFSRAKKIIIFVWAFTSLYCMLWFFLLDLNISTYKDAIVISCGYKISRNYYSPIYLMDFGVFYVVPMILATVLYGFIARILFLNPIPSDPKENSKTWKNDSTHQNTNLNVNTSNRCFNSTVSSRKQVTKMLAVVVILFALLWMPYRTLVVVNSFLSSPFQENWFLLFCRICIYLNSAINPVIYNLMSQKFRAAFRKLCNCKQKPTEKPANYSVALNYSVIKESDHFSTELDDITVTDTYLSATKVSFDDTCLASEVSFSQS

On to `Cc1ccc(N)cc1`, for which the Potency entry in test [1], in test [2], in test [6], in test [7], in [8] and in test [9] was “inactive” in each case. The Potency result in test [11] was “inactive”. The result in test [3], in [4], in test [5], in test [10] and in [12] was inactive.
For `O=C(O)Cc1ccccc1`, the Potency entry in [1], in test [2], in [6], in test [7], in test [8] and in test [9] was “inactive” each time. Moreover, the Potency entry in [11], in test [14] and in test [17] was “inactive” throughout. Moreover, the compound was called inactive in [3], in test [13], in test [10], in [12], in [15] and in [16].
For `COc1cc(-c2ccc(N)c(OC)c2)ccc1N`, the Potency entry in [1] was “inactive and 52 µM (active)”; in test [2], 14.7 µM (active); in [8] it was 48.8 µM (active) and 27.3 µM (active) and 46.3 µM (active). For the same compound, the outcome in [3], in [10], in test [15] and in test [16] was inactive. Moreover, the Potency result in [6], in test [7], in test [11], in test [14] and in test [17] was “inactive” throughout.
`CCCOC(=O)c1ccccc1C(=O)OCCC`: the Potency entry in test [1], in test [2], in test [6], in test [7], in test [8] and in test [9] was “inactive” in each case. The Potency result in test [11], in test [14] and in test [17] was “inactive” throughout. Besides, the compound was called inactive in test [3], in [13], in test [10], in [15] and in test [16].
As to `CNC(=O)O/N=C/C(C)(C)SC`, the Potency entry in test [1], in test [2], in [6], in test [7], in test [8] and in [9] was “inactive” throughout. For the same compound, the Potency result in [11] and in [14] was “inactive” each time. The outcome in test [3], in test [13], in test [4], in [5], in [10] and in test [12] was inactive. Moreover, the result in [15] and in [16] was inactive.
Turning to `O=P1(NCCCl)OCCCN1CCCl` (stereo not given), the Potency result in test [1], in [2], in test [6], in test [7], in [8] and in [9] was “inactive” each time. The Potency entry in test [11], in [14] and in [17] was “inactive” each time. The compound was called inactive in test [3], in [4], in test [5], in [10], in test [12] and in test [15]. The call in test [16] was inactive.
Regarding `O=C/C=C/c1ccccc1`, the Potency result in test [1], in test [2], in test [6], in [7], in test [8] and in [9] was “inactive” each time. The Potency entry in test [11] and in test [14] was “inactive” throughout. Moreover, the call in test [3], in test [13], in test [4], in [5], in test [10] and in [12] was inactive. Moreover, the compound was classed as inactive in test [15] and in [16].
For the compound `CCOP(=S)(OCC)Oc1ccc([N+](=O)[O-])cc1`, the Potency entry in test [1], in test [2], in test [6], in [7], in [9] and in test [11] was “inactive” throughout. The Potency entry in [14] is “inactive”. In addition, the compound was called inactive in [3], in test [4], in test [5], in [15] and in test [16].
For `CC(C)CCCCCCOC(=O)c1ccccc1C(=O)OCCCCCCC(C)C`, the Potency entry in test [1], in test [2], in [6], in test [7], in [8] and in [9] was “inactive” each time. The Potency entry in [11] and in test [14] was “inactive” throughout. For the same compound, the outcome in [18], in [3], in test [13], in test [4], in [5] and in test [10] was inactive. Further, the compound was called inactive in [12], in test [15] and in [16].
